The whole screen tested about 280,000 compounds, of which about 540 (0.19%) were called active. Where a call stands in place of a potency, no number is given. Roughly 2% stayed inconclusive and do not appear here. The call rests on the fitted dose curve; in most records, active means well fitted activation curve with a large enough effect; inconclusive means small, poorly fitted or top-dose-only effect; inactive means flat fitted curve, though single readings scatter. Only a selection was taken, and actives are over-represented in it overall.
Experiment: Quantitative High-Throughput Screen for Regulators of Epigenetic Control; further: nearly all actives have a fitted effect of over 60% in size
Settings: murine LDR cells, GFP reporter derepression, 30 h; series mostly up to 53.9 µM
Excerpt: NIH Molecular Libraries Screening Centers Network [MLPCN] NIH Chemical Genomics Center [NCGC] MLSCN Grant: 1 X01 MH079860-01 Assay Provider: Elisabeth D. Martinez, University of Texas SW Medical Center NCGC Assay Overview: The Locus Derepression (LDR) assay detects the derepression or induction of a GFP reporter that is stably integrated in a genomic region of murine cells that is presumably silenced. Transcription of the GFP reporter is controlled by a CMV promoter, which normally is constitutively active. However, this cell line, termed LDR, was selected for lack of constitutive production of GFP. GFP production can be induced by incubating the cells with histone deacetylase or DNA methyltransferase inhibitors (Martinez et al., 2006). Compounds that derepress or induce this reporter locus are identified by enumerating GFP positive cells using a laser-scanning microplate cytometer (Auld et al., 2006). This assay was screened against the MLSMR earlier (AID 597; (Johnson et al., 2008) and has been rescreened here against the expanded collection.
NCGC Assay Protocol Summary: Three hundred LDR cells in 5 uL per well were dispensed into black, clear-bottom 1536-well plates. Twenty-three nL compound was transferred to the assay plate and cells were incubated 30 hours at 37 C. Medium was removed, cells were washed two times with PBS, and GFP-positive cells were enumerated as fluorescent objects between the sizes of 20 to 120 um width and depth using an Acumen Explorer. References Auld, DS, Johnson, RL, Zhang, YQ, Veith, H, Jadhav, A, Yasgar, A, Simeonov, A, Zheng, W, Martinez, ED, Westwick, JK, Austin, CP, Inglese, J (2006). Fluorescent protein-based cellular assays analyzed by laser-scanning microplate cytometry in 1536-well plate format. Methods Enzymol 414: 566-89. Johnson, RL, Huang, W, Jadhav, A, Austin, CP, Inglese, J, Martinez, ED (2008). A quantitative high-throughput screen identifies potential epigenetic modulators of gene expression. Anal Biochem 375: 237-48. Martinez, ED, Dull, AB, Beutler, JA, Hager, GL (2006). High-content fluorescence-based screening for epigenetic modulators. Methods Enzymol 414: 21-36.
Potency means the concentration at half of the fitted maximal effect.

Row | SMILES | Potency
1 | CN(C)S(=O)(=O)c1cccc(NC(=S)NCc2ccc3c(c2)OCO3)c1 | inactive
2 | CCOC(=O)c1c(C)oc2ccc(N(C(=O)c3ccncc3)S(=O)(=O)c3ccc(CC)cc3)cc12 | inactive
3 | CCCCOc1ccc(CN2C(=O)C(=O)c3cc(Br)cc(C)c32)cc1OC | inactive
4 | COc1ccc(NC(=O)CCNS(=O)(=O)c2ccc3c(c2)CCCC(=O)N3)cc1Cl | inactive
5 | COc1ccccc1Nc1nc(N)nc(N)c1S(=O)(=O)c1ccccc1 | inactive
6 | Cc1cc2oc(C(=O)N(Cc3ccc(Cl)cc3)Cc3ccco3)c(C)c2cc1Cl | inactive
7 | O=C(CSc1oc(-c2ccco2)nc1S(=O)(=O)c1ccccc1)c1ccc(Cl)cc1 | inactive
8 | CCN1CCN(CCCNC(=O)c2ccc3c(c2)sc2nc(-c4ccc(OC)cc4)cn23)CC1 | inactive
9 | Cc1ccc(NC(=O)Cc2ccc(NC(=O)N3CCCCc4ccccc43)cc2)cc1 | inactive
10 | O=C(CSc1oc(-c2ccco2)nc1S(=O)(=O)c1ccc(Cl)cc1)c1ccccc1 | inactive
11 | Cc1nn(C(C)C(=O)Nc2ccc(C(C)C)cc2)c(=O)c2c1sc1ccccc12 (stereo not drawn) | inactive
12 | N#Cc1ccccc1Cn1cnc2nc3c(cc2c1=O)CCCC3 | inactive
13 | COc1ccc(-c2cn3nc(N4CCCC(C(=O)NCCCOC(C)C)C4)sc3n2)cc1 (stereo not drawn) | inactive
14 | COc1ccc(CCN2C(=O)c3oc4cc(C)cc(C)c4c(=O)c3C2c2ccccc2F)cc1OC (stereo not drawn) | inactive
15 | CC(=O)c1ccc(NC(c2ccc(F)cc2)c2nnc(-c3ccccc3)o2)cc1 (stereo not drawn) | inactive
16 | Fc1ccc(-n2ncc3c(Nc4ccc(Oc5ccccc5)cc4)ncnc32)cc1 | inactive
17 | CNC(=O)c1ccc(-c2nc(CN3CCc4ccccc43)c(C)o2)cc1 | inactive
18 | COc1cc(OC)cc(C(=O)Nc2ccc3nc(Nc4cccc(C(F)(F)F)c4)cc(C)c3c2)c1 | inactive
19 | Cc1ccc2c(N)c(C(=O)c3ccccc3)sc2n1 | inactive
20 | CCOc1ccccc1C(=O)Nc1ccc2c(c1)N(C)C(=O)c1ccccc1S2 | inactive
21 | COc1ccc(CC(=O)N2CC(=O)Nc3ccc(Br)cc3C2c2ccc(F)cc2)cc1OC (stereo not drawn) | inactive
22 | CC1(C)N=C(SCc2ccccc2Cl)c2ccccc2N1 | inactive
23 | COc1ccc(S(=O)(=O)c2c(Nc3cccc(Cl)c3)sc(C(=O)c3ccccc3)c2N)cc1 | inactive
24 | COc1cc(CN(C(=O)c2ccccc2Br)c2ccccn2)cc(OC)c1OC | inactive

Row | SMILES | Potency
25 | COc1ccccc1CN1CCC(CNC(=O)c2cnn(-c3ccccc3Cl)c2C2CCN(C(=O)OC(C)(C)C)CC2)CC1 | inactive
26 | CC(C)(C)c1ccc(OCC(=O)N2CCC(c3nc4ccccc4s3)CC2)cc1 | inactive
27 | Cc1oc(C)c2c(=O)cc(-c3ccc4c(c3)OCO4)cc(OC(=O)c3ccc(Cl)cc3)c12 | inactive
28 | CN(c1ccccc1)c1ccc(/C=c2\s/c(=C(/C#N)C(=O)C(C)(C)C)n(Cc3ccco3)c2=O)cc1 | 6.31 µM (active)
29 | COc1ccc(C(=O)N2CCC(c3nc4ccccc4o3)CC2)cc1 | inactive
30 | COc1ccc2c(c1)c(=O)c(C(=O)c1ccccc1)cn2CC(=O)Nc1ccc2c(c1)OCCO2 | inactive
31 | COc1ccc(CCNc2ncnc3onc(-c4ccc(Cl)cc4)c23)c(OC)c1 | inactive
32 | Cc1ccc(Cl)cc1N(C)C(=O)C1CCCN(c2ncnc3onc(-c4ccc(F)cc4)c23)C1 (stereo not drawn) | inactive
33 | Cc1cccc(C)c1-n1ncc(C(=O)NCCCN2CCCCC2)c1C1CCN(C(=O)OC(C)(C)C)CC1 | inactive
34 | CN(C)S(=O)(=O)c1cccc(NC(=S)N/N=C/C(=O)c2ccccc2)c1 | inactive
35 | O=C(N/N=C/C=C/c1ccco1)c1cccs1 | 17.8 µM (active)
36 | Cc1cc(Cl)ccc1NC(=O)Cc1ccc(NC(=O)N2CCCCc3ccccc32)cc1 | inactive
37 | COc1cccc(N=C2SC(C(=O)Nc3cccc(Cl)c3)CC(=O)N2C)c1 (stereo not drawn) | inactive
38 | COc1ccc(Cc2nc3ccc(C(=O)NCc4ccc(OC)cc4OC)cc3o2)cc1 | inactive
39 | Cc1ccccc1C(=O)Nc1nnc(S(=O)(=O)N(C)c2ccc(Cl)cc2)s1 | inactive
40 | COc1cccc(-c2nnc(SCC(=O)N3CCC(C)CC3)o2)c1 | inactive
41 | Cc1ccc(NC(=O)CN2c3ccccc3S(=O)(=O)c3ccccc32)cc1F | inactive
42 | CCOC(=O)CC(=O)CSc1nc(-c2ccccc2)cc(-c2ccc(Cl)cc2)c1C#N | inactive
43 | O=C(c1cccs1)N1CCCC(c2nc(-c3ccc(F)cc3)no2)C1 (stereo not drawn) | inactive
44 | CCOc1ccc(CNCc2c(C(=O)O)c(C)n(Cc3cccc(OC)c3)c2C)cc1OC | inactive
45 | CCOC(=O)c1c(C)[nH]c(CCC(=O)Nc2ccc(OC)c(OC)c2)c1C | inactive
46 | CCc1ccc(CNCc2c(C(=O)O)n(Cc3ccc(F)cc3Cl)c3cc(OC)ccc23)cc1 | inactive
47 | O=S(=O)(c1ccc2nc(NCc3ccccc3Cl)ccc2c1)N1CCCCC1 | inactive
48 | Cc1nc2sc(C(=O)c3ccccc3)c(N)c2c2c1CCCC2 | inactive
